PI5P4Ka inh – qHTS for Inhibitors of phosphatidylinositol 5-phosphate 4-kinase (PI5P4K); Phosphatidylinositol 5-phosphate 4-kinase type-2 alpha (Homo sapiens), P48426; PI5P4Kalpha enzyme, ADP-Glo luminescence, 60 min; stronger effect = lower value; max response, %; 1.2% of 330,000 active; active = max response of -50% or lower; inconclusive = between -30% and -50%; inactive = -30% or higher; also: value at the top dose of about 77 µM
Target sequence (P48426 whole entry, looked up): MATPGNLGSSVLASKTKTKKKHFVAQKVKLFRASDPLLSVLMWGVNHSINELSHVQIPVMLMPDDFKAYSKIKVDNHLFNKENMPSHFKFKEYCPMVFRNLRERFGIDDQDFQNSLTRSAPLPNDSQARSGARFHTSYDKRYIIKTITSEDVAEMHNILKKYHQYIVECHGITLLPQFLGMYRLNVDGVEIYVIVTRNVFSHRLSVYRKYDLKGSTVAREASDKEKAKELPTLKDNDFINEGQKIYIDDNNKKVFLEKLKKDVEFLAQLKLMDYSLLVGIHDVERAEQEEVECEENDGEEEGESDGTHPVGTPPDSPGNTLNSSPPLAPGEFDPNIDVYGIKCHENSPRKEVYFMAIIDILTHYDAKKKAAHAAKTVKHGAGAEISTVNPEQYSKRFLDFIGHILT
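Reactions run in 0.038 M HEPES pH 7.4, 0.28 mM EGTA, 0.1% CHAPS and 5% DMSO, with PI5P4Kalpha, substrate, compound and 5 microM ATP final, one hour at room temperature. Readout is ADP-Glo luminescence.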
BAZ2B block – qHTS Assay for Inhibitors of BAZ2B | Bromodomain adjacent to zinc finger domain protein 2B (Homo sapiens), Q9UIF8 | AlphaScreen BAZ2B-H3K14Ac peptide displacement | Potency, µM (series often up to 114 µM), actives largely listed as inhibitors | 4.4% of 360,000 active | AID 504333, 2011; also: nearly all actives have a fitted effect of over 60% in size
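In this displacement format the biotinylated H3(5-23) peptide acetylated at Lys14 serves as ligand at 50 nM, with BAZ2B at 50 nM in PBS pH 7.4 containing 0.01% Tween-20. Donor and acceptor beads are 10 ug/mL final.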
HP1b chromo inh – HTS for Inhibitors of HP1-beta Chromodomain Interactions with Methylated Histone Tails | Chromobox protein homolog 1 (Homo sapiens), P83916 | AlphaScreen HP1-beta / biotin-H3K9me3 peptide binding | Potency, µM (titrated, usually from 114 µM), actives largely listed as inhibitors | 0.56% of 390,000 active | AID 540317, 2011; also: nearly all actives have a fitted effect of over 70% in size
Target sequence (P83916 whole entry, looked up): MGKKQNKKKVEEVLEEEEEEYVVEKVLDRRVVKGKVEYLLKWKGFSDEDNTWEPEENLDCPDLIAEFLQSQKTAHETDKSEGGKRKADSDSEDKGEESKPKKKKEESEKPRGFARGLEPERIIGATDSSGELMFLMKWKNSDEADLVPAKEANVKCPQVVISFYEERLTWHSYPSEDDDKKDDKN
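AlphaScreen: HP1-beta (50 nM) preformed 30 min with biotin-H3(1-18)K9me3 peptide (50 nM) in PBS pH 7.4, 0.01% Tween-20. Compound added for 30 min at RT, then streptavidin donor/nickel chelate acceptor beads (10 ug/mL) for 30 min.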
L3MBTL1 block – qHTS Assay for the Inhibitors of L3MBTL1; AlphaScreen L3MBTL1–H3K9me1 peptide binding; 0.66% of 230,000 active; AID 485360, 2010; Lethal(3)malignant brain tumor-like protein 1 (Homo sapiens), Q9Y468; Potency, µM (top dose mostly 57.1 µM), actives largely listed as inhibitors; also: nearly all actives have a fitted effect of over 60% in size
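Displacement of a biotinylated histone H3(1-15) peptide monomethylated at Lys9 (75 nM) from L3MBTL1 (50 nM) was measured by AlphaScreen after a 30 min room-temperature compound incubation; cefsulodin titration served as intraplate control.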
JMJD2A Tudor – qHTS Assay for Inhibitors of JMJD2A-Tudor Domain. AID 504339, 2011. Lysine-specific demethylase 4A (Homo sapiens), O75164. 4.4% of 390,000 active. AlphaScreen JMJD2A-Tudor / H3K4me3 peptide binding. Potency, µM (titrated, usually from 114 µM), most hits filed as inhibitors; also: nearly all actives have a fitted effect of over 50% in size
KDM4E inh – qHTS Assay for Inhibitors of Human Jumonji Domain Containing 2E (JMJD2E) | AID 2147, 2009 | Potency, µM (top dose mostly 57.1 µM), most hits filed as inhibitors | JMJD2E catalytic domain, FDH-coupled NADH fluorescence (FDH is formaldehyde dehydrogenase) | 1.6% of 230,000 active | Lysine-specific demethylase 4E (Homo sapiens), B2RXH2; active = well fitted inhibition curve with a large enough effect, not every such curve was filed as active; inconclusive = small, poorly fitted or top-dose-only effect, or another doubt; inactive = no such curve, though single readings can be large or run the other way; also: nearly all actives have a fitted effect of over 50% in size
Numbers stand for hits; n = inactive; u = inconclusive; x = no result given; [ ] = remark or other dose. In the library only some 5.7% were active in any assay of this set; here they are far more common. Unless noted, calls follow the shape of the dose curve; as a rule, active = well fitted inhibition curve with a large enough effect; inconclusive = small, poorly fitted or top-dose-only effect; inactive = no such curve, though single readings can be large or run the other way.

SMILES | PI5P4Ka inh | BAZ2B block | HP1b chromo inh | L3MBTL1 block | JMJD2A Tudor | KDM4E inh
COc1ccccc1-n1c(Cc2cccs2)n[nH]c1=S | n | n | n | n | n | n
O=C(N/N=C/c1ccco1)c1ccccc1OCc1ccc(Br)cc1 | n | n | n | n | n | n
O=C(c1ccccc1)c1nn(-c2ccccc2)c(=O)cc1C(F)(F)F | n | 89µM | n | n | n | n
O=S(=O)(c1ccc2c(c1)OCCO2)N1CCN(S(=O)(=O)c2cccc[n+]2[O-])CC1 | x | x | x | x | n | x
CC(=O)OC[C@@]12C(=O)[C@@H](O)[C@@H](C)[C@]3(C[C@@H](c4ccoc4)O[C@@H]3OC(C)=O)[C@H]1CCC[C@]21CO1 | x | x | x | x | x | n
CN1C(=O)Cc2cc([S+](=O)([O-])N3CCN([S+](=O)([O-])c4c(F)cccc4F)CC3)ccc21 | x | x | x | x | n | x
Cc1cc(C(=O)CCl)c(C)n1CCc1ccccc1 | u | n | u | n | 45µM | u
c1ccc(CNc2nc(-c3cccnc3)cs2)cc1 | n | u | n | n | u | n
C#CCOCCOCCOCCNc1nc(N2CCN(C(=O)C([C@@H](C)CC)n3cc(C(N)CO)nn3)CC2)nc(N2CCN(C(=O)[C@H](CCC(=O)O)n3cc(C(N)CC(C)C)nn3)CC2)n1 (some centres undefined) | n | 50.1µM | n | n | 50.1µM | n
COc1ccc(CCNC(=O)Cn2c(=O)n(-c3ccc(OC)c(OC)c3)c(=O)c3ccccc32)cc1OC | x | n | n | x | n | x
S=C(Nc1ccc2[nH]ccc2c1)NC1CCCCC1 | n | u | n | n | u | n
Cc1c(/C(O)=C2/C(=O)C(=O)N(Cc3cccnc3)C2c2ccccn2)cnn1-c1ccccc1 (centres undefined) | n | 50µM | n | n | u | u
COc1cccc(/C=N/N2C(=O)CSC2=S)c1O | -55 | 3.2µM | u | 25µM | 10µM | n
Cc1ccc(CNC(=O)c2ccc(-n3c(C)cc4c3CCCC4)cc2)cc1 | x | n | n | x | n | x
O=C(Nc1c(C(=O)Nc2cccc(F)c2)oc2ccccc12)c1cc2ccccc2o1 | x | n | n | x | n | x
COc1ccc(C)cc1NC(=O)COc1cc(=O)n(C)c2ccccc12 | x | n | n | x | n | x
CC(=O)Nc1ccc(N2CCCC(C)C2)c([N+](=O)[O-])c1 (centres undefined) | n | 35.5µM | u | n | u | n
OC(c1cccc(F)c1)c1ncc(-c2ccc(Oc3ccccc3)cc2)[nH]1 (centres undefined) | n | x | x | x | x | x
CN(C)c1ccc(/C=C(\NC(=O)c2ccccc2)C(=O)NCCCn2ccnc2)cc1 | n | 28µM | n | x | 50µM | x
CCc1ccc(NC(=O)Cn2cnc3sc(C)c(S(=O)(=O)N4CCN(c5ccccc5OC)CC4)c3c2=O)cc1 | x | n | n | x | n | x
O=C(O)c1ccc(-c2ccc(-c3ccccc3)cc2)s1 | x | 50.1µM | x | x | x | x
CCN(CCNCC(O)COc1ccccc1C(C)C)c1cccc(C)c1 (centres undefined) | n | 28µM | u | x | 0.79µM | x
Fc1ccc(-c2csc(=Nc3cccc(C(F)(F)F)c3)n2Cc2ccc3c(c2)OCO3)cc1 | x | u | n | x | n | x
CCNC(=S)/N=C(\N)Nc1nc(C)c2cc(C)ccc2n1 | n | 11µM | n | n | u | n
CCOC(=O)C1CCN(C(=O)C2CCN(S(=O)(=O)N3CCC4(CC3)OCCO4)CC2)CC1 | n | n | n | x | n | x
SMILES | PI5P4Ka inh | BAZ2B block | HP1b chromo inh | L3MBTL1 block | JMJD2A Tudor | KDM4E inh
Cc1ccc(C(=O)/C=C/NNC(=O)c2ccccc2O)cc1 | n | 50µM | n | n | u | x
COc1cccc(C(=O)NCC(=O)OCc2cc(=O)n3nc(C)sc3n2)c1 | x | n | n | x | n | x
CC(C)N(C(=O)Cn1cc(S(=O)(=O)Cc2ccc(C(F)(F)F)cc2)c2ccccc21)C(C)C | x | n | n | x | n | x
O=C(COc1ccccc1F)Nc1nnc(-c2ccncc2)s1 | x | n | n | x | 20µM | u
O=C(CCN1CCN(c2ccccc2)CC1)N/N=C/c1ccccc1O | n | x | n | n | n | 28µM
CC(=O)NC(c1cccs1)c1cc(Cl)c2ccccc2c1O (centres undefined) | x | n | n | n | n | x
CC(C)N(C(=O)[C@H]1CC(CC(=O)NCCC2=CCCCC2)C(=O)N2CCc3c([nH]c4ccccc34)[C@]12C)C(C)C (some centres undefined) | n | x | n | n | u | x
Cc1ccc(CN2CC(C(=O)Nc3cc(S(C)(=O)=O)ccc3Cl)CC2=O)cc1 (centres undefined) | n | 50µM | n | n | n | u
C=C(C)Cn1c(SCC(=O)Nc2cccc(Cl)c2)nc2sc3c(c2c1=O)CCCC3 | x | n | n | x | n | x
Cc1cc(C)cc(NC(=O)C(=O)NCC(c2cccnc2)N2CCOCC2)c1 (centres undefined) | x | 79.4µM | n | x | n | x
CN(C)c1ccc(CNc2ncc(Br)cc2Br)cc1 | n | 14µM | n | u | 20µM | n
COc1ccc2ccccc2c1CN(C)Cc1ccccc1 | n | u | n | n[2.29 µM] | 28.2µM | x
Cc1cc(NC(=O)COCc2cc(-c3ccc(F)cc3)on2)ccc1Br | x | n | n | x | n | x
O=c1[nH]c(/C=C\c2ccc(O)c(Cl)c2)nc(O)c1[N+](=O)[O-] | -97 | n | n | x | n | x
COc1ccc(/C=C2/SC(=S)N(n3c(C)ccc3C)C2=O)cc1 | n | 10µM | u | x | 35µM | n
N#CCCn1cc(CNCc2cccnc2)c(-c2ccccc2)n1 | x | x | u | x | 8.9µM | x
CCn1cnc2cc(NCc3ccc(Br)cc3)ccc21 | n | 44.7µM | u | x | 14.1µM | x
c1ccc(Cn2c(SCc3nc4ccccc4s3)nnc2-c2ccco2)cc1 | -73 | u | u | n[11.4 µM] | 32µM | n
COc1cc(CNc2ccc(N3CCN(C(C)=O)CC3)cc2)ccc1OCc1ccccc1 | n | 40µM | 45µM | n | 45µM | 16µM
O=C(/C=C/c1ccncc1)c1cc(Cl)ccc1O | n | 45µM | u | n | 35µM | u
COc1ccccc1/C=C\C(=O)NCC(=O)N/N=C/c1cccc(OC)c1O | n | n | n | x | n | x
Cc1cc(C)cc(-n2c3nc4ccccc4nc3c3c(=O)n(Cc4ccco4)cnc32)c1 | n | 50.1µM | n | x | n | u
S=c1[nH]c2cc(Cl)c3cccnc3c2o1 | -53 | n | n | n | n | x
Cc1nc2ccccn2c1/C(O)=C1\C(=O)C(=O)N(CCN2CCOCC2)C1c1ccncc1 (centres undefined) | n | u | n | n | 25µM | u
COc1ccccc1C1C(C(=O)Nc2ccccc2)=C(C)Nc2nc(-c3ccccc3)nn21 (centres undefined) | x | n | n | x | n | x
Cc1ccc(O)c(NC(=O)C2CC(c3cccc(Br)c3)=NO2)c1 (centres undefined) | n | n | n | n | n | x
